Assay outcomes: PubChem, Broad Institute
esBAF inh: inhibitors of esBAF chromatin remodeling in mouse ES cells. Bmi1-luciferase knock-in reporter, 24 h; 100% = twice the neutral-well signal. reporter increase, % at 12.5 µM. 350,000 tested, 2% active; in the data active means activation above about 40%; inconclusive means no clear call, values can overlap the other calls;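 further: 0% = median of the plate's neutral control wells and 100% = double that signal; a rise in the Bmi1 reporter signal indicates esBAF inhibition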
HSF1 inhib: HSF1 inhibition; activity change, negative = inhibition, % at 7.5 µM (by protocol); NIH3T3-HGL HSE-luciferase, MG132-induced, luminescence 8 h; hits give low values; 300,000 tested, 0.77% active;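 active means more than half of replicate wells show activity change below -50%, luminescence cut by over half; inconclusive means some wells, but at most half, below -50%; inactive means no replicate well below -50%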;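 further: luciferase reports HSF-1 transcriptional activity via heat shock element; 0% = median of DMSO wells and -100% = zero luminescence signal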
HSF-1 act: increases HSF-1 driven luciferase reporter signal. activation, % at 9 µM. NIH3T3-HGL HSF-1 luciferase reporter, MG132, 8 h; 100% = twice DMSO control signal. 300,000 tested, 1.7% active;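 active means mean replicate activation of at least 50% with a set share of replicates each reaching 50%; inconclusive means only one of those two conditions met; inactive means mean below 50% and too few replicates reaching it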;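 further: 0% = median of the neutral control wells and 100% = twice that signal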
Vif imaging: HIV Vif inhibition; 340,000 tested, 0.35% active; AID 602346; HEK293T cells, Vif self-association by quenched fluorescence, imaging, 24 h; inhibition, % at 7.49 µM; in the data active means inhibition above about 50%, passing the limit was not always enough; inconclusive means no clear call, values can overlap the other calls; inactive means below about 31%
The depositor's hits bear a star; ? = inconclusive; · = no result shown. Sampled rows, rich in hits. Any-hit rate of the full collection: about 3.4%.

SMILES	esBAF inh	HSF1 inhib	HSF-1 act	Vif imaging
CC(=O)C1=C(O)C(=O)N(c2ccccn2)C1c1ccc(C)cc1 (configuration not stated)	-5	7	11	10
Cc1cc(C)n2nc(Nc3ccccc3)cc2n1	33	5	4	1
Cc1ccc(NC(=O)CCCSc2nc3ccccc3[nH]2)cc1	·	1	18	18
Cc1cc(N2CCCCC2)n2ncc(-c3ccccc3)c2n1	·	-5	-13	4
CC(/C=N/NC(=O)c1cccs1)=C\c1ccccc1	38	28	43	-12
O=C(Nc1cccc(C2=NCCN2)c1)Nc1cccc(C2=NCCN2)c1	45*	·	·	-10
C[C@H](CO)N1C[C@H](C)[C@H](CN(C)C(=O)Nc2ccc3c(c2)OCO3)OCCCC[C@H](C)Oc2ccc(NS(=O)(=O)c3ccc(F)cc3)cc2C1=O	13	·	·	·
O=C(c1ccc(-c2ccccc2)cc1)N1CCN(c2ccccc2)CC1	51*	18	30	12
CN(C)C(CNC(=O)CCC(=O)c1ccc(Br)cc1)c1ccccc1 (configuration not stated)	3	26	63*	-1
Nn1c(COc2ccc(Cl)cc2)nc2ccccc2c1=O	?	40	86*	-3
CSc1cccc(NS(=O)(=O)c2cc(Br)cnc2N)c1	0	-61*	-70	-4
C/C(=C\C(=O)c1ccc(C)cc1)Nc1cccc(O)c1	72*	10	10	-13
O=C(Nc1ccc(Cl)cc1C(F)(F)F)c1ccc(Cl)cc1	49*	-1	16	23
COc1ccc(OC)c(NC(=O)N2CCc3ccccc3C2)c1	8	-10	4	4
CCC(=O)Nc1ccc2c(c1)C(=O)N(C)C[C@@H](OC)[C@@H](C)CN(CC1CC1)[C@@H](C)CO2	-2	·	·	·
CNc1ccc(/C=C/C(=O)c2ccc(C)cc2)cc1[N+](=O)[O-]	·	25	34	5
FC(F)(F)c1ccc(Sc2nnc(-c3cccs3)n2CC2CCCO2)nc1 (configuration not stated)	9	12	58*	·
CO[C@H]1CN(C)C(=O)c2cc(NC(=O)NC(C)C)ccc2OC[C@H](C)NC[C@@H]1C	-1	·	·	·
CC(=O)N1CCN(c2ccc(NC(=O)c3cc4ccccc4o3)cc2)CC1	4	15	33	-4
O=[N+]([O-])c1ccc(NC(=S)N2CCCC2)cc1	9	1	-4	0
Cc1ccc(N=CC2=C(O)CC(c3ccco3)CC2=O)cc1 (configuration not stated)	3	63	72*	4
Cc1cc2ccccc2c(=O)n1CC(=O)Nc1ccc2c(c1)OCO2	-11	-68*	-74	·
C[C@H](CO)N1C[C@H](C)[C@H](CN(C)C)Oc2ccc(NS(C)(=O)=O)cc2CC1=O	-4	·	·	·
O=C(Nc1nccs1)c1ccc(Br)cc1	43*	10	33	-36
O=C(NNc1nc2c(F)cccc2s1)C1=COCCO1	-1	-3	4	-6
SMILES	esBAF inh	HSF1 inhib	HSF-1 act	Vif imaging
C[C@@H]1CCCCO[C@@H](CN(C)C(=O)Nc2ccccc2)[C@H](C)CN([C@@H](C)CO)C(=O)c2cc(NC(=O)c3ccccc3)ccc2O1	3	·	·	·
CCCNC(=O)Nc1ccc2c(c1)OC[C@@H](C)N(Cc1ccccn1)C[C@@H](C)[C@H](OC)CN(C)C2=O	-4	·	·	·
COc1ccc(CC(N)c2csc(NC(=O)Nc3ccc(OC)cc3)n2)cc1 (configuration not stated)	5	·	·	-3
C[C@H]1CN([C@@H](C)CO)C(=O)c2cc(NC(=O)CCN3CCOCC3)ccc2O[C@H]1CN(C)Cc1ccc(C(=O)Nc2ccccc2N)cc1	-12	·	·	·
Cc1noc(C)c1NC(=O)N(C)C[C@H]1Oc2c(NC(=O)c3cnccn3)cccc2C(=O)N([C@H](C)CO)C[C@H]1C	-4	·	·	·
C=CCSc1n[nH]c(-c2ccc(OCCC)cc2)n1	74*	38	27	-8
C[C@H]1CN([C@@H](C)CO)C(=O)c2cc(NC(=O)Nc3ccccc3)ccc2O[C@H]1CN(C)Cc1ccc2c(c1)OCO2	-1	·	·	·
Nc1nonc1-n1nnc(C(=O)N/N=C/c2cccnc2)c1CSC1=NCCS1	·	50	96*	10
COc1ccc(Oc2ccc(/C=C/C(=O)c3ccc(O)cc3)cc2[N+](=O)[O-])cc1	·	34	77*	-1
COc1ccc(C)cc1NC(=O)C1CCN(C(=O)c2ccco2)CC1	-3	-7	-14	54*
Cn1cc(C(=O)N/N=C/C=C/c2ccccc2)ccc1=O	-14	-8	2	2
O=C(C1COc2ccccc2O1)N1CCc2ccccc2C1 (configuration not stated)	47*	0	-2	13
C[C@@H]1CCCCO[C@@H](CN(C)C(=O)Nc2ccc3c(c2)OCO3)[C@H](C)CN([C@H](C)CO)C(=O)c2cc(NC(=O)CCC(F)(F)F)ccc2O1	12	·	·	·
COc1ccc(NC(=O)c2cccc(S(=O)(=O)N3CCN(C)CC3)c2)c(OC)c1	12	8	12	54*
